Data: PubChem BioAssay (NCATS)
Inconclusive results are not listed. Entries that show only a call come without a potency. Unmarked numbers belong to inactive results. Calls of active or inactive are those of the source. Calls follow the shape of the dose curve; as a rule, active = well fitted curve in the direction sought with a large enough effect; inconclusive = small, poorly fitted or top-dose-only effect, or another doubt; inactive = no such curve, though single readings can be large; an effect the other way counts as inactive or inconclusive.

Columns and labels:
[1] = qHTS of pediatric cancer cell lines to identify multiple opportunities for drug repurposing: Primary screen for NB1643 cells (AID 1347099); also: nearly all actives have a fitted effect of over 50% in size
Outline: (§1)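 Cells plated at 500-1,000/well in growth medium, compounds added after 5 h. MIPE tested at 11 points (from 0.78 nM), NPC at 8 points (from 0.59 nM). CellTiter-Glo luminescence after 48 h; concentration-response curves from primary screen.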

[2] = qHTS of pediatric cancer cell lines to identify multiple opportunities for drug repurposing: Primary screen for LAN-5 cells (AID 1347100)
Outline: (§2)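 Cells (500-1,000/well) in growth media were settled 5 h at 37 degrees C, then given compounds for 48 h. Viability was read as CellTiter-Glo luminescence. Primary runs used MIPE at 11 points (0.78 nM-46 µM) and NPC at 8 points (0.59 nM-46 µM); follow-ups used 11 points.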

[3] = qHTS of pediatric cancer cell lines to identify multiple opportunities for drug repurposing: Primary screen for BT-12 cells (AID 1347101); also: nearly all actives have a fitted effect of over 25% in size
Outline: (§3)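 Cells (500-1,000/well) rested 5 h, then received compounds for 48 h; metabolically active cells were measured by CellTiter-Glo luminescence. Final concentrations spanned up to 46 µM (MIPE, 11-point) or 0.59 nM-46 µM (NPC, 8-point) in primary screens, 11-point in follow-ups.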

[4] = qHTS of pediatric cancer cell lines to identify multiple opportunities for drug repurposing: Primary screen for Rh18 cells (AID 1347102); also: nearly all actives have a fitted effect of over 65% in size
Outline: as §2

[5] = qHTS of pediatric cancer cell lines to identify multiple opportunities for drug repurposing: Primary screen for OHS-50 cells (AID 1347103); also: nearly all actives have a fitted effect of over 40% in size
Outline: as §3

[6] = qHTS of pediatric cancer cell lines to identify multiple opportunities for drug repurposing: Primary screen for control Hh wild type fibroblast cells (AID 1347106); also: nearly all actives have a fitted effect of over 55% in size
Outline: as §2

[7] = qHTS of pediatric cancer cell lines to identify multiple opportunities for drug repurposing: Primary screen for Rh41 cells (AID 1347108); also: nearly all actives have a fitted effect of over 70% in size
Outline: as §1

[8] = qHTS of pediatric cancer cell lines to identify multiple opportunities for drug repurposing: Primary screen for RD cells (AID 1347104); also: nearly all actives have a fitted effect of over 55% in size
Outline: as §1

[9] = qHTS of pediatric cancer cell lines to identify multiple opportunities for drug repurposing: Primary screen for MG 63 (6-TG R) cells (AID 1347105); also: nearly all actives have a fitted effect of over 50% in size
Outline: as §1

[10] = qHTS of pediatric cancer cell lines to identify multiple opportunities for drug repurposing: Primary screen for Rh30 cells (AID 1347107); also: nearly all actives have a fitted effect of over 75% in size
Outline: as §2
Potency is read from the fitted curve at half-maximal effect.

| SMILES | Potency [1] | Potency [2] | Potency [3] | Potency [4] | Potency [5] | Potency [6] | Potency [7] | Potency [8] | Potency [9] | Potency [10] |
| --- | --- | --- | --- | --- | --- | --- | --- | --- | --- | --- |
| C[C@@]1(C(=O)Nc2ccc(F)nc2)CCCN1c1nc(Nc2cc(C3CC3)[nH]n2)c2cccn2n1 | 0.0935 µM (active) | 0.0264 µM (active) | inactive | 16.6 µM (active) | 0.968 µM (active) | 20.9 µM (active) | 0.0743 µM (active) |  |  |  |
| O=C1C(CCC(O)c2ccc(F)cc2)C(c2ccc(O)cc2)N1c1ccc(F)cc1 (configuration not stated) | inactive | inactive | inactive | inactive |  | inactive | inactive | inactive | inactive | inactive |
| C[C@@H]1O[C@@H](O[C@H]2CC[C@@]3(C)[C@H](CC[C@@H]4[C@H]3C[C@@H](O)[C@]3(C)[C@@H](C5=CC(=O)OC5)CC[C@]43O)C2)C[C@H](O)[C@@H]1O[C@H]1C[C@H](O)[C@H](O[C@H]2C[C@H](O)[C@@H](O)[C@@H](C)O2)[C@H](C)O1 (stereo in doubt) | 0.429 µM (active) | 0.241 µM (active) | 0.14 µM (active) |  | 0.14 µM (active) |  | 0.171 µM (active) | 0.121 µM (active) | 0.0679 µM (active) |  |
| CSc1cccc(Nc2ncc3cc(-c4c(Cl)cccc4Cl)c(=O)n(C)c3n2)c1 | 0.209 µM (active) | 0.372 µM (active) | inactive |  |  | inactive | 0.743 µM (active) |  |  | inactive |
| CN1CCC[C@H]1CCO[C@](C)(c1ccccc1)c1ccc(Cl)cc1 | 20.9 µM (active) | inactive | inactive | inactive |  |  |  |  | inactive | inactive |
| CS(=O)(=O)c1ccc(C2=C(c3ccccc3)C(=O)OC2)cc1 | inactive | inactive | inactive | inactive |  | inactive | inactive |  | inactive | inactive |
| Cc1ccc(NC(=O)c2ccc(CN3CCN(C)CC3)cc2)cc1Nc1nc(-c2cccnc2)cs1 | inactive | 18.7 µM (active) | 21.7 µM (active) |  |  | inactive | inactive | 18.7 µM (active) | inactive | inactive |
| CC[C@H](C)n1cc(C)c2c(C(=O)NCc3c(C)cc(C)[nH]c3=O)cc(-c3ccc(N4CCNCC4)nc3)cc21 | 1.66 µM (active) | 23.5 µM (active) | 30.6 µM (active) |  |  | inactive | 18.7 µM (active) |  | 23.5 µM (active) |  |
| Cc1ccc(S(=O)(=O)OCC(=O)Nc2ccc(C(=O)O)c(O)c2)cc1 | 18.7 µM (active) | 2.35 µM (active) | inactive | inactive |  | inactive |  |  | inactive |  |
| Oc1cc(O)cc(C=Cc2ccc(O)c(O)c2)c1 | 20.9 µM (active) | 13.2 µM (active) | 24.3 µM (active) |  | 19.3 µM (active) |  |  |  |  |  |
| CN(C)CCOc1ccc(C(=C(CCCl)c2ccccc2)c2ccccc2)cc1 | inactive | inactive | inactive | inactive |  | inactive | inactive | inactive | inactive | inactive |
| CC(C)(F)C[C@H](N[C@@H](c1ccc(-c2ccc(S(C)(=O)=O)cc2)cc1)C(F)(F)F)C(=O)NC1(C#N)CC1 | inactive | inactive | inactive |  |  |  |  |  | inactive | inactive |
| COc1nc(C)cnc1NS(=O)(=O)c1cccnc1-c1ccc(-c2nnco2)cc1 | inactive | inactive | inactive | inactive |  |  | inactive | inactive |  | inactive |
| O[C@@H](COc1cccc2ncccc12)CN1CCN(C2c3ccccc3[C@@H]3[C@H](c4ccccc42)C3(F)F)CC1 (some centres not stated) | 3.32 µM (active) | 4.73 µM (active) | 24.3 µM (active) |  | 15.5 µM (active) | inactive | 18.7 µM (active) | 18.7 µM (active) | 29.6 µM (active) | 16.6 µM (active) |
| CN(C)CCN(C)C(=O)c1ccc(NC(=O)Nc2ccc(-c3nc(N4CCOCC4)c4ccn(CC(F)(F)F)c4n3)cc2)cc1 | 0.418 µM (active) | 2.64 µM (active) | 3.06 µM (active) | 0.187 µM (active) |  | 0.0526 µM (active) | 0.166 µM (active) | 0.372 µM (active) |  |  |
| COc1cc(Nc2nc3ccccc3nc2NS(=O)(=O)c2ccc(NC(=O)c3ccc(C)c(OC)c3)cc2)cc(OC)c1 | inactive | inactive |  | inactive |  |  |  |  |  |  |
| NS(=O)(=O)c1ccc(Nc2nc(OCC3CCCCC3)c3[nH]cnc3n2)cc1 | 18.7 µM (active) | 16.6 µM (active) | inactive | inactive |  | inactive | inactive |  | inactive |  |
| Cc1ccccc1C(C(=O)NC1CCCCC1)N(C(=O)CNc1ccc(C#N)cc1)c1cccc(F)c1 (configuration not stated) | inactive | inactive | inactive | inactive |  | inactive | inactive | inactive |  | inactive |
| Cc1nc(C(=O)NCC(=O)O)c(O)c2ccc(Oc3ccccc3)cc12 | inactive | inactive | inactive | inactive |  |  | inactive | inactive | inactive | inactive |
| COc1cc(C=CC(=O)O)ccc1O | inactive | inactive | inactive | inactive |  | inactive | inactive | inactive | inactive | inactive |
| CCc1cccc(CC)c1NC(=O)N1Cc2[nH]nc(NC(=O)c3ccc(N4CCN(C)CC4)cc3)c2C1 | inactive | 0.296 µM (active) | inactive | 8.33 µM (active) |  |  |  |  | 14.8 µM (active) | inactive |
| O=C(CO)N1CCC(c2[nH]nc(-c3ccc(Cl)cc3)c2-c2ccncn2)CC1 | inactive | inactive | inactive |  |  | inactive |  | inactive | inactive |  |

| SMILES | Potency [1] | Potency [2] | Potency [3] | Potency [4] | Potency [5] | Potency [6] | Potency [7] | Potency [8] | Potency [9] | Potency [10] |
| --- | --- | --- | --- | --- | --- | --- | --- | --- | --- | --- |
| C[C@H]1[C@H](O)O[C@@H]2O[C@@]3(C)CC[C@@H]4[C@H](C)CC[C@@H]1[C@@]24OO3 | 5.9 µM (active) | 6.62 µM (active) | 1.53 µM (active) |  | 1.37 µM (active) |  | inactive | 1.87 µM (active) | 23.5 µM (active) | inactive |
| Cn1c(=O)c(-c2c(Cl)cccc2Cl)cc2cnc(Nc3cccc(C(=O)O)c3)nc21 | inactive | inactive | inactive |  |  | inactive | inactive | inactive |  | inactive |
| CCOC(=O)N1CCN([N+]([O-])=NOc2cc(ON=[N+]([O-])N3CCN(C(=O)OCC)CC3)c([N+](=O)[O-])cc2[N+](=O)[O-])CC1 | inactive | inactive | inactive | inactive |  | inactive | inactive |  | inactive | inactive |
| CN1[C@H]2CC[C@H]1CC(OC(=O)c1c[nH]c3ccccc13)C2 (some centres not stated) | 23.5 µM (active) | inactive | inactive |  |  | inactive |  | inactive | inactive | inactive |
| CC1=C(CC(=O)O)c2cc(F)ccc2C1=Cc1ccc(S(C)=O)cc1 (configuration not stated) | 7.43 µM (active) | 26.4 µM (active) | inactive |  |  |  |  |  |  | inactive |
| CCNC(=O)[C@H]1O[C@@H](n2cnc3c(N)nc(NCCc4ccc(CCC(=O)O)cc4)nc32)[C@H](O)[C@H]1O | inactive | inactive | inactive | inactive |  | inactive | inactive | inactive | inactive | inactive |
| Nc1ncnc2c1ncn2[C@@H]1O[C@H](CO)[C@@H](O)[C@@H]1O | 0.833 µM (active) | 1.48 µM (active) | 6.11 µM (active) | 1.87 µM (active) |  | inactive | 2.35 µM (active) | 1.66 µM (active) |  |  |
| CC(C)(C)c1[nH]cnc1C=c1[nH]c(=O)c(=Cc2ccccc2)[nH]c1=O | 48.1 µM (active) | 0.001 µM (active) | 0.0111 µM (active) |  | 35.2 µM (active) | inactive |  | 34 µM (active) |  |  |
| O=C1Nc2ccc(I)cc2C1=Cc1cc(Br)c(O)c(Br)c1 | inactive | inactive | inactive | inactive |  | inactive |  | inactive | inactive | inactive |
| Cn1c(=O)c(Oc2ccc(F)cc2F)cc2cnc(NC3CCOCC3)nc21 | inactive | inactive | inactive | inactive |  | inactive | inactive | inactive |  |  |
| O=C(O)CCC=CCC[C@@H]1[C@H](N2CCCCC2)[C@@H](O)C[C@@H]1OCc1ccc(-c2ccccc2)cc1 | 5.9 µM (active) | inactive | inactive | inactive |  | inactive | 18.7 µM (active) |  | inactive |  |
| CCC(=C(c1ccc(O)cc1)c1ccc(OCCNC)cc1)c1ccccc1 | 23.5 µM (active) | 26.4 µM (active) | 27.3 µM (active) |  | 21.7 µM (active) |  |  | 33.2 µM (active) | 23.5 µM (active) |  |
| CN[C@@H](C)[C@H]1[C@H](O)C[C@@]2(C)[C@@H]3CC[C@H]4C(C)(C)[C@@H](NC)CC[C@@]45C[C@@]35CC[C@]12C | inactive | inactive | inactive | inactive |  | inactive | inactive |  |  | inactive |
| CC(=O)OCC(=O)[C@@]12OC(C)(C)O[C@H]1C[C@H]1[C@@H]3C[C@H](F)C4=CC(=O)C=C[C@]4(C)[C@@]3(F)[C@@H](O)C[C@@]12C | inactive | inactive | inactive | inactive |  | inactive |  | inactive | inactive | inactive |
| CC1CCN(c2cc(N3CCN(C)CC3)ccc2NC(=O)c2cc(C#N)c[nH]2)CC1 | inactive | inactive | inactive | inactive |  | inactive |  |  |  | inactive |
| C=C[C@@H]1CN2CCC1C[C@@H]2C(O)c1ccnc2ccc(OC)cc12 (some centres not stated) | inactive | inactive | inactive | inactive |  | inactive |  |  | inactive | inactive |
| NC(=O)c1noc([C@H](CCCC2CCCCC2)CC(=O)NO)n1 | 18.7 µM (active) | 14.8 µM (active) |  | 13.2 µM (active) | 7.69 µM (active) | inactive | 14.8 µM (active) |  |  | 18.7 µM (active) |
| NC(=O)c1ncn([C@@H]2O[C@H](CO)[C@@H](O)[C@@H]2O)n1 | inactive | inactive |  | inactive | inactive |  | inactive | inactive | inactive | inactive |
| Cc1ccc2c(=O)c3cccc(CC(=O)O)c3oc2c1C | 14.8 µM (active) |  | inactive | inactive | inactive | inactive | 23.5 µM (active) | 29.6 µM (active) | 23.5 µM (active) | inactive |
| O=C(C=Cc1ccc(O)cc1)c1ccc(O)cc1O | 13.2 µM (active) | 20.9 µM (active) |  | inactive |  | inactive |  |  |  |  |
| CC1CNc2c(cccc2S(=O)(=O)N[C@@H](CCCN=C(N)N)C(=O)N2CC[C@@H](C)C[C@@H]2C(=O)O)C1 (some centres not stated) | 5.26 µM (active) | 9.35 µM (active) |  | inactive | inactive |  | inactive |  |  | inactive |
